The text below walks through data of PubChem BioAssay (EPA / NIEHS).

The source made the active and inactive calls. Rule for the calls: active = hit-call score of the fitted dose curve at least 0.9, where 1 is the maximum; inactive = score below 0.9.

A short description of this assay: CCTE_Harrill_HTTr_Viability_MCF7: CCTE's 6-hour Cell Viability Assessment for the High-Throughput Transcriptomics (HTTr) Platform, in MCF-7 cells cultured in DMEM + 10% fetal bovine serum, Harrill Lab (AID 2284010). An excerpt:
This is a cell-based assay that evaluates cell viability using high content imaging to evaluate membrane integrity using propidium iodide dye exclusion in a 384 well format.One of seven assay components measured from the CCTE_Harrill_HTTr_Viability assay. This was part of a full screening experiment. This is a cell-based assay that evaluates cell viability in MCF-7 cells cultured in DMEM + 10% fetal bovine serum. High content imaging is used to evaluate membrane integrity using propidium iodide dye exclusion. Measurements are taken at 6 hours after chemical dosing in 384-well format.The assay component endpoint CCTE_Harrill_HTTr_Viability_MCF7 was analyzed with bidirectional fitting relation to DMSO as the negative control and baseline of activity. Using a type of viability reporter, gain-of-signal activity can be used to evaluate membrane integrity using propidium iodide dye exclusion to understand changes in cytotoxicity. To generalize the intended target to other relatable targets, this assay endpoint is annotated to cell cycle, where the subfamily is cytotoxicity.
Chemicals were tested in MCF7 cells in an eight point dilution series with a six hour exposure duration.
Regarding `Clc1ccc(Oc2ccccc2)cc1`, the result was inactive. The entry for `ClC(Cl)=C(c1ccc(Cl)cc1)c1ccccc1Cl` is “inactive”. Take `O=P(Oc1ccccc1)(Oc1ccccc1)Oc1ccccc1`: the outcome was inactive.

With `OCC1CO1` (stereo not given), the outcome was inactive. Turning to `CCNc1nc(Cl)nc(NC(C)(C)C)n1`, the result was inactive. Consider `CCOP(=S)(S)OCC`, for which the outcome was inactive. Turning to `CC(C)(C)OOC(C)(C)C`, the result was inactive. Consider `CCOP(=S)(NC(C)C)Oc1ccccc1C(=O)OC(C)C` (stereo not given), for which the outcome was inactive.

Regarding `O=S(=O)(c1ccc(O)cc1)c1ccc(O)cc1`, the outcome was inactive. In the case of `Nc1cc2c3c(c1)C(c1ccccc1)=N[C@@H](NC(=O)c1cccnc1)C(=O)N3CC2` it was “inactive”. In the case of `CCOC(=O)c1ccccc1C(=O)OCC`, the outcome was inactive. In the case of `c1ccc2c(c1)sc1ccccc12` it was “inactive”. On to `c1cc2c3c(cccc3c1)CC2`, for which the result was inactive. In the case of `c1ccc(OP(Oc2ccccc2)Oc2ccccc2)cc1` it was “inactive”. The entry for `CCCCOCCOP(=O)(OCCOCCCC)OCCOCCCC` is “inactive”; for `CCOc1ccc(C(C)(C)COCc2cccc(Oc3ccccc3)c2)cc1` it is “inactive”; for `CCOP(=S)(OCC)SCSc1ccc(Cl)cc1` it is “inactive”. The entry for `CC(O)C#N` (stereo not given) is “inactive”. For `Cc1ccc2c(c1N)C(=O)c1ccccc1C2=O`, the result was inactive. As for `CCN(CC)c1ccccc1`, the outcome was inactive. For `CC(Cc1ccc(OCC(=O)O)cc1)NCC(O)c1csc(C(F)(F)F)n1` (stereo not given), the result was inactive.

Regarding `O=[N+]([O-])c1ccccc1`, the result was inactive. For `CCCCN(CCCC)SN(C)C(=O)Oc1cccc2c1OC(C)(C)C2`, the outcome was inactive.

`CCCCOCC1CO1` (stereo not given): the outcome was inactive.

Turning to `CC(C)(C)c1ccc(O)cc1`, the outcome was inactive. The entry for `CCOP(=S)(OCC)SCSCC` is “inactive”; for `Nc1ccc(Cl)cc1` it is “inactive”. In the case of `Cc1ccc(O)cc1C`, the outcome was inactive.

Turning to `CCCCCCCc1ccc(O)cc1`, the result was inactive. In the case of `Nc1ccc(Sc2ccc(N)cc2)cc1` it was “inactive”; in that of `CCC1(c2ccccc2)C(=O)N=C(O)NC1=O` (stereo not given), “inactive”; in that of `O=C(O)CF`, “inactive”. Consider `O=P(OCC(Br)CBr)(OCC(Br)CBr)OCC(Br)CBr` (stereo not given), for which the result was inactive. Take `O=NN1CCCC1`: the outcome was inactive.

On to `N#Cc1ccc(O)cc1`, for which the result was inactive.

In the case of `FC(F)(F)c1ccc(Cl)cc1`, the result was inactive. Consider `COCCOCCO`, for which the outcome was inactive. In the case of `CC(C)(C)N(NC(=O)c1ccc(Cl)cc1)C(=O)c1ccccc1` it was “inactive”; in that of `CCCCN(CCCC)N=O`, “inactive”. As to `ClC(Cl)c1ccccc1`, the result was inactive.
